Measured values as given in PubChem BioAssay (Tox21).
The source made the active and inactive calls. Calls come from the whole dose curve; as a rule, active = well fitted curve in the direction sought with a large enough effect in the repeat runs; inconclusive = weak or mixed curves; inactive = flat fitted curve, though single readings scatter.

assay: qHTS assay to test for compound auto fluorescence at 590 nm (red) in HEK293 cell free culture (AID 720683); conditions: cell-free medium autofluorescence, Ex540/Em590 red; series mostly up to 91.3 µM
Text: U.S. Tox21 Program National Center for Advancing Translational Sciences [NCATS] NIH Chemical Genomics Center [NCGC] U.S. Environmental Protection Agency [EPA] National Institutes of Environmental Health Sciences [NIEHS] National Toxicology Program [NTP] U.S. Food and Drug Administration [FDA] Tox21 Assay Overview: Compound auto fluorescence often interferes with screening of the compound library against various biological targets and signaling pathways. Some of these compounds may have fluorophoric properties. Such properties may interfere with the assay outputs resulting in false positives and/or negatives. To decrease such complications and ensure the compound activities are relevant in terms of biological response, the Tox21 10K compound library was screened for auto fluorescence. From the fluorophores used as reporter signals in our screening assays, the auto fluorescence equivalencies of compounds against three fluorophores have been evaluated: Triamterene, Fluorescein and Rose Bengal sodium for blue, green and red fluorescence, respectively. The fluorescence intensities were measured using Excitation/Emission wavelengths at 405/460nm, 485/535nm and 540/590nm for blue, green and red labels, respectively. This assay includes the red fluorescence data.
Tox21 Assay Protocol Summary: 5 uL of culture medium (DMEM containing 10% FBS) per well was dispensed into black wall/clear bottom 1536-well plates using a Multidrop Combi Dispenser (ThermoFisher Scientific, Waltham, MA). After 23 nL compound or DMSO vehicle was transferred into assay plate by a pintool work station (Kalypsys, San Diego, CA), fluorescence intensities in the assay plates were measured by an Envision (PerkinElmer, Shelton, CT) plate reader using three labels for measuring blue, green and red fluorescence at […] 460, 535 and 590nm respectively.

Structure (SMILES)	outcome
O=P1(N(CCCl)CCCl)NCCCO1 (stereo not given)	inactive
CC(=O)[O][Hg][c]1ccccc1	inactive
CCCCCCCCCCCCCCCCn1cc[n+](C)c1	inactive
CCCC[N+]1(C)CCCC1	inactive
CCNc1nc(Cl)nc(NCC)n1	inactive
Nc1ccccc1	inactive
Oc1cccc2cccnc12	inactive
CCCC[n+]1ccc(C)cc1	inactive
CCCCCCCCCCCC(=O)O	inactive
CCCCCCCCCCCCOS(=O)(=O)O	inactive
O=C(O)c1nc(Cl)ccc1Cl	inactive
CCC[N+]1(C)CCCC1	inactive
CC[N+](CC)(CC)CC	inactive
CCCCCCn1cc[n+](C)c1	inactive
O=c1[nH]c(=O)n(Cl)c(=O)n1Cl	inactive
CCCC[n+]1ccccc1C	inactive
CCCCCC[n+]1ccccc1	inactive
O=[N+]([O-])O	inactive
OCCOc1ccccc1	inactive
CCCCn1cc[n+](C)c1C	inactive

Structure (SMILES)	outcome
O=C(O)C(Cl)(Cl)Cl	inactive
CCCC[n+]1ccccc1	inactive
O=C(O)CCl	inactive
COc1ccccc1N	inactive
Nc1ccc(-c2ccc(N)c(Cl)c2)cc1Cl	inactive
CCCC[N+]1(C)CCCCC1	inactive
C=CCOC(Cn1ccnc1)c1ccc(Cl)cc1Cl (stereo not given)	inactive
C1CCC(NC2CCCCC2)CC1	inactive
COc1ccc(N)cc1	inactive
O=c1nc(O)n(Cl)c(=O)n1Cl	inactive
O=S(=O)(O)O	inactive
Cc1cc(Cl)ccc1OCC(=O)O	inactive
CCn1cc[n+](C)c1C	inactive
CCCC[n+]1cccc(C)c1	inactive
Cc1cc(-c2ccc(N)c(C)c2)ccc1N	inactive
O=C(O)COc1ccc(Cl)cc1Cl	inactive
CCC[N+]1(C)CCCCC1	inactive
CCCCCCCCCCCCCC[P+](CCCCCC)(CCCCCC)CCCCCC	inactive
CC(=O)O	inactive
C[N+](C)(C)Cc1ccccc1	inactive
